# Results taken from the supplement of paper PMC10849652.
# The full data set covers some 8,800 targets. This sample favours those with a hit. About 0.5% of all pairs of compound and target were hits. Values without a mark were called inactive.
# Tests used:
# Test in all cases: log2 fold change, soluble protein after heating vs DMSO (PISA); higher = thermal stabilisation; K562 lysate, 10 uM; active = over 0.2 and 3.5 SD of the protein, either way, in both replicates (recomputed)
# vemurafenib = compound: CCCS(=O)(=O)Nc1ccc(F)c(C(=O)c2c[nH]c3ncc(-c4ccc(Cl)cc4)cc23)c1F [vemurafenib]
# Procedure, shortened: (§1)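 K562 pellets were dounce-homogenised in PBS pH 7.4 with 1 mM MgCl2, and the crude extract at 1 mg/mL protein was treated with 10 μM compound for 30 min. Aliquots were heated for 3 min across 48°C-58°C, pooled, and brought to 0.5% NP-40 at 4°C; soluble protein was the supernatant after 21,000xg for 90 min. Soluble protein was quantified by TMTpro 16plex LC-MS/MS with channel sums equalised, and reported as log2 fold change in thermal stability against DMSO controls, with values from duplicates.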
# [1] = compound: CCCS(=O)(=O)Nc1ccc(F)c(C(=O)c2c[nH]c3ncc(Cl)cc23)c1F
# Procedure, shortened: as §1
# barasertib = compound: CCN(CCCOc1ccc2c(Nc3cc(CC(=O)Nc4cccc(F)c4)[nH]n3)ncnc2c1)CCOP(=O)(O)O [barasertib]
# Procedure, shortened: as §1
# [2] = compound: CC[C@@H]1C(=O)N(C)c2cnc(Nc3ccc(C(=O)NC4CCN(C)CC4)cc3OC)nc2N1C1CCCC1
# Procedure, shortened: as §1
# volasertib = compound: CC[C@@H]1C(=O)N(C)c2cnc(Nc3ccc(C(=O)N[C@H]4CC[C@H](N5CCN(CC6CC6)CC5)CC4)cc3OC)nc2N1C(C)C [volasertib]
# Procedure, shortened: as §1
# [3] = compound: CCn1c(C(=O)N(C2CC2)C2CC2)cc2c3c(ncn3C)c(Nc3cc(C)n(C)n3)nc21
# Procedure, shortened: as §1
# [4] = compound: CCn1cc(-c2ccnc3[nH]c(-c4cccc(CN(C)C)c4)cc23)c(-c2ccc(NC(=O)N(C)C)cc2)n1
# Procedure, shortened: as §1
# [5] = compound: CN1CCC(CNc2ccc3ncc(-c4cccc(OC(F)(F)F)c4)n3n2)CC1
# Procedure, shortened: as §1
# saracatinib = compound: CN1CCN(CCOc2cc(OC3CCOCC3)c3c(Nc4c(Cl)ccc5c4OCO5)ncnc3c2)CC1 [saracatinib]
# Procedure, shortened: as §1
# sotrastaurin = compound: CN1CCN(c2nc(C3=C(c4c[nH]c5ccccc45)C(=O)NC3=O)c3ccccc3n2)CC1 [sotrastaurin]
# Procedure, shortened: as §1
# alvocidib = compound: CN1CC[C@H](c2c(O)cc(O)c3c(=O)cc(-c4ccccc4Cl)oc23)[C@H](O)C1 [alvocidib]
# Procedure, shortened: as §1
# Tubastatin A = compound: CN1CCc2c(c3ccccc3n2Cc2ccc(C(=O)NO)cc2)C1 [Tubastatin A]
# Procedure, shortened: as §1
# [6] = compound: CNC(=O)C1=CC=CC=C1NC2=NC(=NC=C2Cl)NC3=C(C=C(C=C3)N4CCOCC4)OC
# Procedure, shortened: as §1
# defactinib = compound: CNC(=O)c1ccc(Nc2ncc(C(F)(F)F)c(NCc3nccnc3N(C)S(C)(=O)=O)n2)cc1 [defactinib]
# Procedure, shortened: as §1
# [7] = compound: CNc1nc(-c2ccc3c(N)n[nH]c3c2)cc(N2C[C@@H](C(=O)NC3CCCCC3)CC[C@H]2C)n1
# Procedure, shortened: as §1
# encorafenib = compound: COC(=O)N[C@@H](C)CNc1nccc(-c2cn(C(C)C)nc2-c2cc(Cl)cc(NS(C)(=O)=O)c2F)n1 [encorafenib]
# Procedure, shortened: as §1
# [8] = compound: COC(=O)[C@H](CCSC)NC(=O)C1=C(C=C(C=C1)NC[C@H](CS)N)C2=CC=CC=C2
# Procedure, shortened: as §1
# alisertib = compound: COc1cc(Nc2ncc3c(n2)-c2ccc(Cl)cc2C(c2c(F)cccc2OC)=NC3)ccc1C(=O)O [alisertib]
# Procedure, shortened: as §1
# [9] = compound: COc1cc2nc(-c3cc(F)ccc3O)nc(N[C@@H]3CNC[C@H]3C(C)(C)O)c2cc1OC
# Procedure, shortened: as §1
# gefitinib = compound: COc1cc2ncnc(Nc3ccc(F)c(Cl)c3)c2cc1OCCCN1CCOCC1 [gefitinib]
# Procedure, shortened: as §1
# UniProt O00170, sequence (O00170 whole entry, looked up): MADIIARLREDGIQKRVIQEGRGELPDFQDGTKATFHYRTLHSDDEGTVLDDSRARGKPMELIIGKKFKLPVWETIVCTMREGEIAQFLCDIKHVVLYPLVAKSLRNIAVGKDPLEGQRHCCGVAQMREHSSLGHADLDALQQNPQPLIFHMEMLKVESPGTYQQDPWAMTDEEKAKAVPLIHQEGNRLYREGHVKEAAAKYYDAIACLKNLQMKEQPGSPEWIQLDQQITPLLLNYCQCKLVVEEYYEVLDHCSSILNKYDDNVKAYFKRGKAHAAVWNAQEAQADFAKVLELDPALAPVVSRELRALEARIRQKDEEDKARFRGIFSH
# UniProt P00352, sequence (P00352 whole entry, looked up): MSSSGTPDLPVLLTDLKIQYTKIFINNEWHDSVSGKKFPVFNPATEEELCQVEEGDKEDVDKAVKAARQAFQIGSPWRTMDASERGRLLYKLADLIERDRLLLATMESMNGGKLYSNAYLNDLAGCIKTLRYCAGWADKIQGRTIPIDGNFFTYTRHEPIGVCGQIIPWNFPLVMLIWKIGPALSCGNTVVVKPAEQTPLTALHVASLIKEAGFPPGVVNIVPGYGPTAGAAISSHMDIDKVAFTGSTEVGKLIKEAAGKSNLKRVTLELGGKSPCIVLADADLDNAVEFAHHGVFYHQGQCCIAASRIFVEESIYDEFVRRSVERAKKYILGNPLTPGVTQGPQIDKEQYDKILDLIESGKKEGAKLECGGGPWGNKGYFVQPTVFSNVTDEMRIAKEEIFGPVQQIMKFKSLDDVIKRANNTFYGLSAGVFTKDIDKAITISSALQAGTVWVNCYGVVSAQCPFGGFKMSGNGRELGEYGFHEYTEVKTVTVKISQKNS
# UniProt P35611, sequence (P35611 whole entry, looked up): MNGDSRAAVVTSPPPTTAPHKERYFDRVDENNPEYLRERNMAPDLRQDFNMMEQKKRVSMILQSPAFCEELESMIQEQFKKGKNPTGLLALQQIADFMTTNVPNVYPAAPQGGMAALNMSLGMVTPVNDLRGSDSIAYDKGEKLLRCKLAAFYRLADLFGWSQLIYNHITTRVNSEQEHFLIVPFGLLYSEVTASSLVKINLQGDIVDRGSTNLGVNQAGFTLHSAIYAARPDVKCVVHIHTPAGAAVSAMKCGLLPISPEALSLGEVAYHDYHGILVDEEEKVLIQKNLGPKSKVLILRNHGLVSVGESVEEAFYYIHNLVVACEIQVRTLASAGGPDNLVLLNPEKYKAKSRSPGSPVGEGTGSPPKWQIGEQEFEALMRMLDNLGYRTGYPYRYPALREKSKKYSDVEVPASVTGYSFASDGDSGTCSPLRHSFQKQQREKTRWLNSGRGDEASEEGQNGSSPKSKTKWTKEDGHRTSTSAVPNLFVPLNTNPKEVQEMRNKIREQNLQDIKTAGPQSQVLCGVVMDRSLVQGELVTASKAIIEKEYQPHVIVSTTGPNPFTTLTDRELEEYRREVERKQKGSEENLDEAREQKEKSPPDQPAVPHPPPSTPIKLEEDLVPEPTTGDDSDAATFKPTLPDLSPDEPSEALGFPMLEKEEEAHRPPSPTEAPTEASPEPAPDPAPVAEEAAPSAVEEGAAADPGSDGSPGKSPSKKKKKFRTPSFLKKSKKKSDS
# UniProt Q96BM9, sequence (Q96BM9 whole entry, looked up): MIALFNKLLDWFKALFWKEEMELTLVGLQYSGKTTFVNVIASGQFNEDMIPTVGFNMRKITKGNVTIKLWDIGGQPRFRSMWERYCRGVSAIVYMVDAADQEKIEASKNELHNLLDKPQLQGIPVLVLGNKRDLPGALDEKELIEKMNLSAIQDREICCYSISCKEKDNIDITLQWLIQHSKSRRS
# UniProt Q9NP73, sequence (Q9NP73 whole entry, looked up): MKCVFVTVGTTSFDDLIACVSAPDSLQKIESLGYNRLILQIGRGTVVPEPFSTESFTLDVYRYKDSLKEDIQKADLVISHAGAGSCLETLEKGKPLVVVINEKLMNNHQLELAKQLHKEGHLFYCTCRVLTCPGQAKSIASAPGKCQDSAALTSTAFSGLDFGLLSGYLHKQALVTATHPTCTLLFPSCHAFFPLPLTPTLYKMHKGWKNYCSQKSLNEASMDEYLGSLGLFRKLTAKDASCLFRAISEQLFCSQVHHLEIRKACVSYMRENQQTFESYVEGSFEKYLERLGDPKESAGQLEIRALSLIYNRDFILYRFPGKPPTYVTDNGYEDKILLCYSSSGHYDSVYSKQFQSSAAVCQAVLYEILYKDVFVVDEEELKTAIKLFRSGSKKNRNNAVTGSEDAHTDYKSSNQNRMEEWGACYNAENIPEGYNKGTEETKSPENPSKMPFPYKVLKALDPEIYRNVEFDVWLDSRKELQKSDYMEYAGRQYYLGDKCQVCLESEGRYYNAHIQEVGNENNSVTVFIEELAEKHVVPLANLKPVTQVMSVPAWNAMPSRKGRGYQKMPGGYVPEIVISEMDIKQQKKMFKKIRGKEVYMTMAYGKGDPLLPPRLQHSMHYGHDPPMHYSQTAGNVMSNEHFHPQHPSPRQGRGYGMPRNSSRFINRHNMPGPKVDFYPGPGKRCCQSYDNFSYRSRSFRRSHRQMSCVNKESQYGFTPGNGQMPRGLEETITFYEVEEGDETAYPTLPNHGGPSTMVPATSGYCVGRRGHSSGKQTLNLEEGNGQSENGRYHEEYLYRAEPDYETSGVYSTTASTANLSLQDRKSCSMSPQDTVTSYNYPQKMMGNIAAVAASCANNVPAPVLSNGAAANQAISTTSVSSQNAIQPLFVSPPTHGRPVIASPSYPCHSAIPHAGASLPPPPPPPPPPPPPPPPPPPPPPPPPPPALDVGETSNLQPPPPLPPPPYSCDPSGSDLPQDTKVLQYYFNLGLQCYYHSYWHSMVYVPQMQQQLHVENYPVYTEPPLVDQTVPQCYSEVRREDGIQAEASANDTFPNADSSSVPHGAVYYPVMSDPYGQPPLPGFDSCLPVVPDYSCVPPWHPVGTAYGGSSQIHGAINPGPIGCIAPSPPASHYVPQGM
# UniProt P28288, sequence (P28288 whole entry, looked up): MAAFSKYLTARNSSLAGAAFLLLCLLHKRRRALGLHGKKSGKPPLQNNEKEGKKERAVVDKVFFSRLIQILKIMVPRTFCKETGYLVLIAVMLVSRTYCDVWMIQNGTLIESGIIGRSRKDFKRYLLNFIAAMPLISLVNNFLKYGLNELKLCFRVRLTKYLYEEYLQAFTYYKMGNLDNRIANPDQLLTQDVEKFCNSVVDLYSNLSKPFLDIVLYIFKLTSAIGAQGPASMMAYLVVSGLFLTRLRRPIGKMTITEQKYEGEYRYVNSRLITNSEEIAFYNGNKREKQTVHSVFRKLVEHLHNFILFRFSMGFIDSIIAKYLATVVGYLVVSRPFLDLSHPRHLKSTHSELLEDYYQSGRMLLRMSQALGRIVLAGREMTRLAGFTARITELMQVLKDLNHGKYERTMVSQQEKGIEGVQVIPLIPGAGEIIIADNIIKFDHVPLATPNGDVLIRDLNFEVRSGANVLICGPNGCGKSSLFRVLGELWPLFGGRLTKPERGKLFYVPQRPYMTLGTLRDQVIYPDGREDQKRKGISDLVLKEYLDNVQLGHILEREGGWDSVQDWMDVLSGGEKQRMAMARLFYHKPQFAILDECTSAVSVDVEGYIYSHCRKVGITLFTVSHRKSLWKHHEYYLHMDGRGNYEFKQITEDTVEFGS
# UniProt Q6NXE6, sequence (Q6NXE6 whole entry, looked up): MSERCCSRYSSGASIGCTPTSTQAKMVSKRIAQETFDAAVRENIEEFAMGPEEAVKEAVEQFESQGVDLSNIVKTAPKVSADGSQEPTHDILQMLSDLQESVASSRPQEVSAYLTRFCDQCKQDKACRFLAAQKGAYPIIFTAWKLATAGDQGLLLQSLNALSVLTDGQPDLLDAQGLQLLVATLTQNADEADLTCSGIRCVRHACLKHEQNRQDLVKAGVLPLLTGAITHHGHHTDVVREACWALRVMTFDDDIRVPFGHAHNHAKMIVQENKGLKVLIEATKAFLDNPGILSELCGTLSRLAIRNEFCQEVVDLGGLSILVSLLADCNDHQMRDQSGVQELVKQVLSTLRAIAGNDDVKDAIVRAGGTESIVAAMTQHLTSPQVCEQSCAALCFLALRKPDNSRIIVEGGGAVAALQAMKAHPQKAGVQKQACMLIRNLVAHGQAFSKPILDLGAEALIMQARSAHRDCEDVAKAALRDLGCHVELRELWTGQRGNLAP
Target,log2 fold change (vemurafenib),log2 fold change [1],log2 fold change (barasertib),log2 fold change [2],log2 fold change (volasertib),log2 fold change [3],log2 fold change [4],log2 fold change [5],log2 fold change (saracatinib),log2 fold change (sotrastaurin),log2 fold change (alvocidib),log2 fold change (Tubastatin A),log2 fold change [6],log2 fold change (defactinib),log2 fold change [7],log2 fold change (encorafenib),log2 fold change [8],log2 fold change (alisertib),log2 fold change [9],log2 fold change (gefitinib)
ADD1 isoform 3 (UniProt P35611),-0.025,-0.002,-0.001,0.036,0.007,-0.002,-0.013,0.054,0.002,0,0.016,0.007,-0.013,0.015,0.031,0.004,-0.034,0.03,0.006,-0.01
ABCD3 (UniProt P28288),0.078,0.058,0.053,-0.077,-0.029,-0.07,-0.054,0.044,-0.071,0.073,-0.064,0.1,-0.114,-0.019,-0.048,0.028,0.444 (active),0.044,-0.013,0.145
ALDH1A1 (UniProt P00352),-0.027,0.001,-0.014,-0.016,-0.005,-0.052,0.051,-0.09,0.272,0.001,0.06,-0.004,0.004,-0.007,-0.037,-0.009,-0.043,0.01,-0.001,-0.017
ABCA3 (UniProt Q99758),0.114,-0.044,0.057,-0.009,0.089,-0.163,-0.086,0.051,-0.05,0.031,0.109,0.188,-0.017,-0.037,0.317,-0.12,0.025,,-0.09,
ARMC6 (UniProt Q6NXE6),-0.053,0.02,0.071,-0.136,-0.056,0.019,0.002,-0.035,0.013,0.019,0,-0.171,0,-0.003,-0.103,0.037,0.234 (active),0.005,-0.014,0.041
AIP (UniProt O00170),-0.002,0.015,-0.004,0.017,-0.004,-0.022,0.514 (active),-0.019,-0.015,0.007,0.164,0.003,0.037,0.004,0.015,-0.008,0.043,-0.039,-0.002,-0.032
ALG13 (UniProt Q9NP73),0.014,0.015,0.054,0.041,-0.041,-0.016,-0.14,0.086,0.023,0.017,-0.039,-0.065,0.122,0.028,0.053,0.059,-0.082,-0.059,0,-0.224
ARL8A (UniProt Q96BM9),-0.029,-0.26,-0.026,-0.001,-0.037,-0.03,0.558 (active),-0.199,0.03,0.022,0.082,0.043,0.06,0.019,0.204,-0.048,-0.03,-0.186,0.027,0.013
